The values below come from PubChem BioAssay (Tox21).

Assay [1] is described as follows: A CellTox Green Cytotoxicity Assay to monitor cytotoxicity in HEK293 cells - 40 hour (AID 1224871). Further: nearly all actives have a fitted effect of over 45% in size. Further: potency means the concentration at half of the fitted maximal effect. Conditions: CellTox Green fluorescence; series mostly up to 76.8 µM. The method in brief:
(§1)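 HEK293 cells premixed with CellTox Green dye were seeded at 600 cells/well and left 5 h at 37 C/5% CO2 before pin transfer of 23 nL compound in DMSO. Fluorescence from dye bound to dead-cell DNA was read during 40 h treatment.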

A short description of assay [2]: qHTS RealTime-Glo MT Cell Viability Assay in HEK293 cells - 16 hour (AID 1224872). Further: top concentration of the series differs between compounds; nearly all actives have a fitted effect of over 50% in size. Conditions: RealTime-Glo luminescence; series mostly up to 76.8 µM. The method in brief:
(§2)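 Homogeneous bioluminescent viability format in HEK293 cells (600 cells/well). Following 5 h at 37 C/5% CO2, 23 nL compound was pintooled; the signal was measured repeatedly during 40 h incubation.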
On the technique in general: In qHTS, concentration-response curves come from the screen itself.

Assay [3] in a line: qHTS RealTime-Glo MT Cell Viability Assay in HepG2 cells - 8 hour (AID 1224873). Further: nearly all actives have a fitted effect of over 55% in size. Further: potency means the concentration at half of the fitted maximal effect. Conditions: RealTime-Glo luminescence; series mostly up to 76.8 µM. The essentials: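 HepG2 cells (600/well) mixed with RealTime-Glo MT reagent, settled 5 h at 37 C/5% CO2 before compound addition. Nonlytic NanoLuc luminescence from viable-cell prosubstrate reduction read repeatedly during 40 h treatment at 37 C.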

Assay [4] in a line: qHTS RealTime-Glo MT Cell Viability Assay in HEK293 cells - 40 hour (AID 1224874). Further: nearly all actives have a fitted effect of over 50% in size. Further: potency means the concentration at half of the fitted maximal effect. Conditions: RealTime-Glo luminescence; max response: stronger effect = lower value. The method in brief: (§3)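 HEK293 cells mixed with RealTime-Glo reagents (NanoLuc plus cell-permeant prosubstrate) at 600 cells/well, preincubated 5 h at 37 C/5% CO2, then given 23 nL compound in DMSO. Nonlytic luminescence from viable cells was read at 0, 8, 16, 24, 32 and 40 h.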

Assay [5] can be described thus: A CellTox Green Cytotoxicity Assay to monitor cytotoxicity in HEK293 cells - 24 hour (AID 1224875). Further: nearly all actives have a fitted effect of over 45% in size. Further: potency means the concentration at half of the fitted maximal effect. Conditions: CellTox Green fluorescence; series mostly up to 76.8 µM. The essentials: as §1
Assay [6] can be described thus: A CellTox Green Cytotoxicity Assay to monitor cytotoxicity in HepG2 cells - 16 hour (AID 1224876). Further: nearly all actives have a fitted effect of over 45% in size. Further: potency means the concentration at half of the fitted maximal effect. Conditions: CellTox Green fluorescence; series mostly up to 76.8 µM. The essentials:
(§4)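 HepG2 cells were seeded together with the CellTox Green dye at 600 cells/well, left 5 h at 37 C/5% CO2, then given compounds in DMSO. Fluorescence from dye bound to dead-cell DNA was read repeatedly over 40 h of treatment at 37 C.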

Assay [7] in a line: A CellTox Green Cytotoxicity Assay to monitor cytotoxicity in HepG2 cells - 24 hour (AID 1224878). Further: nearly all actives have a fitted effect of over 45% in size. Further: potency means the concentration at half of the fitted maximal effect. Conditions: CellTox Green fluorescence; series mostly up to 76.8 µM. The essentials:
as §4

Assay [8] is described as follows: qHTS RealTime-Glo MT Cell Viability Assay in HEK293 cells - 0 hour (AID 1224880). Further: nearly all actives have a fitted effect of over 45% in size. Further: potency means the concentration at half of the fitted maximal effect. Conditions: RealTime-Glo luminescence; series mostly up to 76.8 µM. The essentials: as §3
Assay [9] is described as follows: A CellTox Green Cytotoxicity Assay to monitor cytotoxicity in HEK293 cells - 32 hour (AID 1224881). Further: nearly all actives have a fitted effect of over 40% in size. Further: potency means the concentration at half of the fitted maximal effect. Conditions: CellTox Green fluorescence; series mostly up to 76.8 µM. The essentials: as §1
The nature of assay [10]: A CellTox Green Cytotoxicity Assay to monitor cytotoxicity in HepG2 cells - 0 hour (AID 1224882). Further: nearly all actives have a fitted effect of over 35% in size. Further: potency means the concentration at half of the fitted maximal effect. Conditions: CellTox Green fluorescence; series mostly up to 76.8 µM. The method in brief: as §4
A short description of assay [11]: A CellTox Green Cytotoxicity Assay to monitor cytotoxicity in HepG2 cells - 32 hour (AID 1224883). Further: nearly all actives have a fitted effect of over 50% in size. Further: potency means the concentration at half of the fitted maximal effect. Conditions: CellTox Green fluorescence; series mostly up to 76.8 µM. The method in brief: as §4
Assay [12] in a line: A CellTox Green Cytotoxicity Assay to monitor cytotoxicity in HEK293 cells - 8 hour (AID 1224884). Further: nearly all actives have a fitted effect of over 35% in size. Further: potency means the concentration at half of the fitted maximal effect. Conditions: CellTox Green fluorescence; series mostly up to 76.8 µM. The method in brief:
as §1

A short description of assay [13]: qHTS RealTime-Glo MT Cell Viability Assay in HepG2 cells - 16 hour (AID 1224885). Further: nearly all actives have a fitted effect of over 50% in size. Further: potency means the concentration at half of the fitted maximal effect. Conditions: RealTime-Glo luminescence; series mostly up to 76.8 µM. The essentials: (§5)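 Cell number in HepG2 cultures estimated from NanoLuc luminescence generated by metabolic reduction of a prosubstrate by living cells. The homogeneous, nonlytic format allowed repeated reads at 0, 8, 16, 24, 32 and 40 h of compound exposure.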

Assay [14] is described as follows: qHTS RealTime-Glo MT Cell Viability Assay in HEK293 cells - 24 hour (AID 1224886). Conditions: RealTime-Glo luminescence; series mostly up to 76.8 µM. The method in brief: as §2
A short description of assay [15]: qHTS RealTime-Glo MT Cell Viability Assay in HEK293 cells - 8 hour (AID 1224887). Further: nearly all actives have a fitted effect of over 50% in size. Further: potency means the concentration at half of the fitted maximal effect. Conditions: RealTime-Glo luminescence; series mostly up to 76.8 µM. The essentials:
as §3

A short description of assay [16]: A CellTox Green Cytotoxicity Assay to monitor cytotoxicity in HEK293 cells - 16 hour (AID 1224888). Further: nearly all actives have a fitted effect of over 35% in size. Further: potency means the concentration at half of the fitted maximal effect. Conditions: CellTox Green fluorescence; series mostly up to 76.8 µM. The essentials:
as §1

Assay [17] can be described thus: qHTS RealTime-Glo MT Cell Viability Assay in HepG2 cells - 0 hour (AID 1224889). Further: nearly all actives have a fitted effect of over 50% in size. Further: potency means the concentration at half of the fitted maximal effect. Conditions: RealTime-Glo luminescence; series mostly up to 76.8 µM. The essentials: as §5
The nature of assay [18]: A CellTox Green Cytotoxicity Assay to monitor cytotoxicity in HepG2 cells - 8 hour (AID 1224890). Further: nearly all actives have a fitted effect of over 45% in size. Further: potency means the concentration at half of the fitted maximal effect. Conditions: CellTox Green fluorescence; series mostly up to 76.8 µM. The essentials:
as §4

A short description of assay [19]: A CellTox Green Cytotoxicity Assay to monitor cytotoxicity in HepG2 cells - 40 hour (AID 1224879). Further: nearly all actives have a fitted effect of over 40% in size. Conditions: CellTox Green fluorescence; series mostly up to 76.8 µM. The essentials: as §4
Assay [20] is described as follows: qHTS RealTime-Glo MT Cell Viability Assay in HepG2 cells - 32 hour (AID 1224877). Further: nearly all actives have a fitted effect of over 55% in size. Conditions: RealTime-Glo luminescence; series mostly up to 76.8 µM. The method in brief:
as §5

SMILES strings stand for the structures. Several values for one entry are separate records, joined by “and”; a condition that tells them apart may be missing. Equal entries are not always repeated. Results filed as inconclusive are left out. Some structures have more than one record in an assay (separate samples or runs), and their calls can disagree. Activity calls are given as the source filed them. The call rests on the fitted dose curve; in most records, active means well fitted curve in the direction sought with a large enough effect in the repeat runs; inconclusive means weak or mixed curves; inactive means no such curve, though single readings can be large; an effect the other way counts as inactive or inconclusive.
On the % scale 0 is the no-effect control and ±100 the full control effect.

Take `C[N+](C)(C)CCO`: the Potency entry in [1], in [2], in assay [3], in assay [5], in assay [6] and in assay [7] was “inactive” throughout. The Potency entry in assay [8], in [9], in assay [10], in assay [11], in assay [12] and in assay [13] was “inactive” each time. Also, the Potency result in assay [14], in [15], in assay [16], in assay [17] and in [18] was “inactive” in each case. For the same molecule, the max response in assay [4] is 15.9% (inactive) and 6.06% (inactive).
On to `O=C1OC2(c3ccccc31)c1cc(I)c(O)c(I)c1Oc1c2cc(I)c(O)c1I`, for which the Potency was 11.8 µM (active) [middle of 4 runs] in assay [1]; 39 µM (active) in assay [3]; 49.1 µM (active) in assay [4]; 12 µM (active) [middle of 4 runs] in assay [5]; 11.8 µM (active) [middle of 4 runs] in assay [6]; 13.3 µM (active) [middle of 4 runs] in assay [7]. Besides, the Potency in assay [8] is 5.56 µM (active) [middle of 4 runs]; in assay [9], 11.8 µM (active) [middle of 4 runs]; in [10], 11.8 µM (active) [middle of 4 runs]; in assay [11] it was 13.3 µM (active) [middle of 4 runs]; in assay [12], 13.3 µM (active) [middle of 4 runs]; in [13] it was 39 µM (active) and 27.9 µM (active). Besides, the Potency in assay [15] is 49.1 µM (active) and inactive; in [16], 13.3 µM (active) [middle of 4 runs]; in assay [17] it was 12.3 µM (active) [middle of 4 runs]; in [18], 11.8 µM (active) [middle of 4 runs]. For the same molecule, the max response in [4] was -20.2% (inactive).
Take `CCC(Cc1c(I)cc(I)c(N)c1I)C(=O)O` (stereo unspecified): the Potency result in assay [1], in [2], in assay [3], in assay [5], in assay [6] and in assay [7] was “inactive” in each case. Further, the Potency entry in assay [8], in [9], in assay [10], in assay [11], in assay [12] and in [13] was “inactive” in each case. Moreover, the Potency entry in [15], in assay [16], in assay [17] and in assay [18] was “inactive” throughout. The max response in [4] is 3.1% (inactive) and 8.35% (inactive).
As for `c1ccc2c(c1)ccc1ncccc12`, the Potency entry in assay [1], in assay [2], in [3], in [5], in assay [6] and in assay [7] was “inactive” in each case. The Potency entry in [19], in assay [8], in assay [9], in assay [10], in assay [11] and in [12] was “inactive” throughout. Also, the Potency entry in [13], in [15], in assay [16], in assay [17] and in [18] was “inactive” in each case. Further, the max response in assay [4] is -12% (inactive) and -17.1% (inactive).
Turning to `CN1CCOCC1`, the Potency result in assay [1], in assay [2], in [3], in assay [5], in assay [6] and in [20] was “inactive” in each case. The Potency result in assay [7], in assay [9], in assay [10], in [11], in assay [12] and in [13] was “inactive” in each case. Further, the Potency entry in assay [15], in [16], in assay [17] and in [18] was “inactive” in each case. Besides, the max response in [4] was 8.86% (inactive) and 4.46% (inactive).
As to `Brc1nc2ccccc2s1`, the Potency result in [1], in [3], in [5], in assay [6], in assay [20] and in assay [7] was “inactive” each time. For the same molecule, the Potency result in [19], in assay [8], in assay [9], in assay [10], in assay [11] and in assay [12] was “inactive” each time. Moreover, the Potency result in [13], in assay [14], in [15], in assay [16], in [17] and in [18] was “inactive” each time. The max response in assay [4] is 0.941% (inactive) and 3.88% (inactive).
